# Measurements taken from PubChem BioAssay (NCATS).
# Records with an inconclusive call do not appear. The source made the active and inactive calls. Calls come from the whole dose curve; as a rule, active = well fitted inhibition curve with a large enough effect; inconclusive = small, poorly fitted or top-dose-only effect; inactive = flat fitted curve, though single readings scatter.
# Target: Phospholipid hydroperoxide glutathione peroxidase GPX4 (Homo sapiens) (UniProt P36969)
# Experiment: Primary qHTS Assay for Inhibitors of Recombinant Selenoprotein Glutathione Peroxidase 4 (GPX4) (AID 1845192); note: nearly all actives have a fitted effect of over 65% in size; for activity change, negative = inhibition: % is set by controls: 0 for no effect and ±100 for the full control effect
# Conditions: recombinant GPX4, GR-coupled NADPH fluorescence, 15 min; series mostly up to 50 µM; activity change, negative = inhibition: at the top concentration
# How it was run: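 Steps: GPX4 plus compound, 30 min RT; add GR/GSH/NADPH master mix; start with cumene hydroperoxide; read 340/450 nm fluorescence at 0 and 15 min. Finals were 200 nM GPX4, 1 mM GSH, 0.5 mM CHP, 0.5 mM NADPH, 100 nM GR.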
# Chain of Phospholipid hydroperoxide glutathione peroxidase GPX4 (Homo sapiens) (P36969 whole entry, looked up): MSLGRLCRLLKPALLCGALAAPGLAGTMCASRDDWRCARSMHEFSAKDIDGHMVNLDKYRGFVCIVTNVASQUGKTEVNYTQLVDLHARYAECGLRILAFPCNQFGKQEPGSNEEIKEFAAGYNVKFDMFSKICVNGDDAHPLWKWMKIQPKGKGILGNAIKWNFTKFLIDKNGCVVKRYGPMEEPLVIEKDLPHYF
Structure (SMILES),"activity change, negative = inhibition",outcome
CCCCCCCCCCCCCCCC(=O)OC[C@@H](NC(=O)C(Cl)Cl)[C@H](O)c1ccc([N+](=O)[O-])cc1,-7.68% (inactive),–
COc1ccc(C[C@@H](C)[C@@H](C)Cc2ccc(OC)c(OC)c2)cc1OC,1.46% (inactive),–
Oc1cc2c(cc1O)C1c3ccc(O)c(O)c3OCC1(O)C2 (stereo unspecified),-7.88% (inactive),–
Cc1cncc2cccc(S(=O)(=O)N3CCCN(C(=O)CN)C[C@@H]3C)c12,3.95% (inactive),–
Cn1cnc2c(F)c(Nc3ccc(Br)cc3F)c(C(=O)NOCCO)cc21,4.55% (inactive),–
C[C@H](NC(=O)[C@@H](O)c1cc(F)cc(F)c1)C(=O)N[C@@H]1C(=O)N(C)c2ccccc2-c2ccccc21,–,inactive
CC(C)n1cnc2c(NCCc3ccc(O)cc3)nc(-c3csc4ccccc34)nc21,-19.9% (inactive),–

# Target: Luciferin 4-monooxygenase (Photinus pyralis) (UniProt P08659)
# Experiment: Primary firefly luciferase (FLuc) qHTS assay for identification of artifact compounds. (AID 1845220); note: nearly all actives have a fitted effect of over 60% in size;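 for activity change, negative = inhibition: plate controls were DMSO vehicle for no effect and no enzyme for full effect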
# Conditions: purified firefly luciferase, luminescence, 5 min; series mostly up to 54.1 µM; activity change, negative = inhibition: at the top concentration
# How it was run: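 D-luciferin and ATP (10 uM each, final) in Tris acetate buffer pH 7.6 were incubated with compounds for 15 min at room temperature. The reaction was started with 10 nM Photinus pyralis luciferase and luminescence read after 5 min. Percent inhibition was fitted to a 4-parameter Hill equation.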
Structure (SMILES),outcome,"activity change, negative = inhibition"
Cc1ccccc1C(=O)Nc1ccc(C(=O)N2CCCC(O)c3cc(Cl)ccc32)c(C)c1 (stereo unspecified),inactive,–
Cc1cncc2cccc(S(=O)(=O)N3CCCN(C(=O)CN)C[C@@H]3C)c12,inactive,–
N[C@H]1CN(c2c(F)cc3c(=O)c(C(=O)O)cn(C4C[C@@H]4F)c3c2Cl)CC12CC2 (stereo partly specified),–,-0.094% (inactive)
Cn1cnc2c(F)c(Nc3ccc(Br)cc3F)c(C(=O)NOCCO)cc21,inactive,–
COc1ccc(S(=O)(=O)Nc2cccnc2Nc2ccc(O)cc2)cc1,inactive,–
CC(C)(N)c1ccc(-c2nc3ccccc3nc2-c2ccccc2)cc1,–,2.86% (inactive)
CCOC(=O)[C@@H](N)Cc1ccc(-c2cc(O[C@H](c3ccc(Cl)cc3-n3ccc(C)n3)C(F)(F)F)nc(N)n2)cc1,–,4.6% (inactive)
c1cc(N[C@@H]2CCNC2)nc(-c2cnc3ccc(-c4cn[nH]c4)cn23)c1,–,1.48% (inactive)
Cc1ncc(-c2ccnc(Nc3ccc(S(C)(=O)=O)cc3)n2)n1C(C)C,–,4.66% (inactive)
CC(C)n1cnc2c(NCCc3ccc(O)cc3)nc(-c3csc4ccccc34)nc21,–,-6.14% (inactive)
CCN(CC)Cc1ccc2cc(COC(=O)Nc3ccc(C(=O)NO)cc3)ccc2c1,inactive,–
O=C(Nc1ccc(Oc2ccnc3[nH]ccc23)c(F)c1)c1cccn(-c2ccc(F)cc2)c1=O,inactive,–
CC(C)C[C@H](NC(=O)[C@@H](NC(=O)c1cccc(-c2ccccc2)n1)[C@@H](C)O)B(O)O,–,3.63% (inactive)
Cn1cc(-c2ccc3ncc(Cc4ccc5ncccc5c4)n3n2)cn1,–,2.91% (inactive)
